Our source for the Potency and outcome values is PubChem BioAssay (Tox21).

SMILES strings stand for the structures. Records with an inconclusive call do not appear. Activity calls are given as the source filed them. Unless noted, the call rests on the fitted dose curve; in most records, active means well fitted curve in the direction sought with a large enough effect in the repeat runs; inconclusive means weak or mixed curves; inactive means no such curve, though single readings can be large; an effect the other way counts as inactive or inconclusive.

Experiment [1] can be described thus: qHTS assay for identifying genotoxic compounds that show differential cytotoxicity against isogenic chicken DT40 cell lines with known DNA damage response pathways - wild type cell line (AID 743012). Further: nearly all actives have a fitted effect of over 60% in size. Further: potency means the concentration at half of the fitted maximal effect. The gist of the method: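 Luminescent ATP viability signal (CellTiter-Glo, 30 min RT) recorded after wild type DT40 cells were incubated with compounds for 40 h at 37 C/5% CO2.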
A general note: In qHTS, concentration-response curves come from the screen itself.

Experiment [2] can be described thus: qHTS assay for identifying genotoxic compounds that show differential cytotoxicity against isogenic chicken DT40 cell lines with known DNA damage response pathways - Rev3 mutant cell line (AID 743014). Further: nearly all actives have a fitted effect of over 55% in size. Further: potency means the concentration at half of the fitted maximal effect.
The nature of experiment [3]: qHTS assay for identifying genotoxic compounds that show differential cytotoxicity against isogenic chicken DT40 cell lines with known DNA damage response pathways - Rad54/Ku70 mutant cell line (AID 743015). Further: nearly all actives have a fitted effect of over 60% in size. Further: potency means the concentration at half of the fitted maximal effect.
In experiment [4] the target is Androgen receptor (Homo sapiens) (UniProt P10275). Put plainly: qHTS assay to identify small molecule antagonists of the androgen receptor (AR) signaling pathway (AID 743035; active means well fitted inhibition curve with a large enough effect in the signal ratio in the repeat runs, not every such curve was filed as active; the % refers to the signal ratio; further: potency means the concentration at half of the fitted maximal effect). The method in brief:
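Quantitative HTS of the Tox21 10K library used HEK293 AR-UAS-bla cells stimulated with R1881 alongside compound for 16 h at 37C, followed by beta-lactamase FRET detection (LiveBLAzer B/G, 2 h, RT).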

Experiment [5] shares this target. Put plainly: qHTS assay to identify small molecule antagonists of the androgen receptor (AR) signaling pathway using the MDA cell line (AID 743042; further: nearly all actives have a fitted effect of over 55% in size; further: potency means the concentration at half of the fitted maximal effect). The gist of the method: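 Antagonist mode: compounds plus R1881 agonist added to MDA-kb2 AR-luc cells, incubated 16 h at 37C. Luciferase reporter luminescence quantified, with multiplexed CellTiter-Fluor readout for cell viability.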

Experiment [6] is described as follows: qHTS assay to identify small molecule antagonists of the thyroid receptor (TR) signaling pathway - cell viability counter screen (AID 743064). Further: nearly all actives have a fitted effect of over 50% in size. Further: potency means the concentration at half of the fitted maximal effect. The method in brief: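 GH3.TRE-Luc cells, 4 h pre-plating; cpd + T3 1 nM final; 37 °C 23.5 h; CellTiter-Fluor 30 min; fluorescence read.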
Experiment [7] is described as follows: qHTS assay to identify small molecule antagonists of the thyroid receptor (TR) signaling pathway (AID 743065). Further: nearly all actives have a fitted effect of over 55% in size. Further: potency means the concentration at half of the fitted maximal effect. The gist of the method:
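Antagonism measured as loss of luciferase signal in GH3 cells stably carrying a TRE-luciferase reporter, co-treated with compound and T3 (1 nM final) for 23.5 h at 37 C. Viability was read in the same well by CellTiter-Fluor.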

Experiment [8] has as its target Estrogen receptor (Homo sapiens) (UniProt P03372). Put plainly: qHTS assay to identify small molecule agonists of the estrogen receptor alpha (ER-alpha) signaling pathway (AID 743075; calls by dose curve).
Another experiment deals with Aromatase (Homo sapiens) (UniProt P11511). Put plainly: qHTS assay to identify aromatase inhibitors (AID 743083). Further: nearly all actives have a fitted effect of over 55% in size. Further: potency means the concentration at half of the fitted maximal effect.
Aromatase (Homo sapiens), sequence (P11511 whole entry, looked up): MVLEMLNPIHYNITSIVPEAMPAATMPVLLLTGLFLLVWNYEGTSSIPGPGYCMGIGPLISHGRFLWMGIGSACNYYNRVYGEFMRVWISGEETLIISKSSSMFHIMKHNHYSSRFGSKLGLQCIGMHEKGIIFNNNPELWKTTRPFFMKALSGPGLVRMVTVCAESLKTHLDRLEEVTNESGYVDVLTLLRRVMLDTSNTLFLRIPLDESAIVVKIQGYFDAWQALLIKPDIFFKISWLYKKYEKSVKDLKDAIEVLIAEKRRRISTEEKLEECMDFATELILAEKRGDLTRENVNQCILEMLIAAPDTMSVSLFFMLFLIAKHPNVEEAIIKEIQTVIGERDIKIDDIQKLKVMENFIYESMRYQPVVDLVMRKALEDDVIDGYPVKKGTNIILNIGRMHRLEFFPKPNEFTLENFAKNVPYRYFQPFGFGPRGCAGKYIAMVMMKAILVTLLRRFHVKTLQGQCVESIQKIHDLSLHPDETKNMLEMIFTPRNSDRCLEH
Experiment [9] in a line: qHTS assay to identify small molecule antagonists of the androgen receptor (AR) signaling pathway using the MDA cell line - cell viability counter screen (AID 743041; further: nearly all actives have a fitted effect of over 45% in size). The gist of the method:
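Using the breast carcinoma line MDA-kb2 AR-luc, test chemicals were co-incubated with R1881 for 16 h; CellTiter-Fluor reagent, added at 15.5 h, provided a fluorescence measure of live cells.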

In experiment [10] the test system is thyroid hormone receptor (rat, GH3 cells). Kind of experiment: qHTS assay to identify small molecule agonists of the thyroid receptor (TR) signaling pathway (AID 743066; calls by dose curve).
Experiment [11] in a line: qHTS assay to identify small molecule antagonists of the estrogen receptor alpha (ER-alpha) signaling pathway using the BG1 cell line - cell viability counter screen (AID 743081).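 Further: compound given together with 17beta-estradiol as the ER stimulus; nearly all actives have a fitted effect of over 45% in size.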 Further: potency means the concentration at half of the fitted maximal effect.
The nature of experiment [12]: qHTS assay to identify small molecule antagonists of the androgen receptor (AR) signaling pathway - cell viability counter screen (AID 743033; further: nearly all actives have a fitted effect of over 45% in size).
Experiment [13] addresses Estrogen receptor (Homo sapiens) (UniProt P03372). Kind of experiment: qHTS assay to identify small molecule antagonists of the estrogen receptor alpha (ER-alpha) signaling pathway (AID 743069; active means well fitted curve in the direction sought with a large enough effect in the signal ratio in the repeat runs, not every such curve was filed as active; the % refers to the signal ratio). The method in brief:
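Fluorescence intensity from a beta-lactamase FRET substrate served as the read-out. Cells: HEK293 with stably integrated ER-alpha-UAS-bla reporter. Agonist 17beta-estradiol was co-added with compounds; incubation 18 hr at 37C, substrate 2 hr at room temperature.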

Experiment [14] in a line: qHTS assay to identify small molecule antagonists of the estrogen receptor alpha (ER-alpha) signaling pathway - cell viability counter screen (AID 743074; calls by dose curve; further: nearly all actives have a fitted effect of over 45% in size).
For experiment [15], the target named is Estrogen receptor (Homo sapiens) (UniProt P03372). Kind of experiment: qHTS assay to identify small molecule agonists of the estrogen receptor alpha (ER-alpha) signaling pathway using the BG1 cell line (AID 743079). Further: nearly all actives have a fitted effect of over 20% in size. Further: potency means the concentration at half of the fitted maximal effect. As to conditions: BG1Luc4E2 cells, ERE-luciferase agonist, 22 h; activation: at 70.3 µM (top of the series).
Estrogen receptor (Homo sapiens), sequence (P03372 whole entry, looked up): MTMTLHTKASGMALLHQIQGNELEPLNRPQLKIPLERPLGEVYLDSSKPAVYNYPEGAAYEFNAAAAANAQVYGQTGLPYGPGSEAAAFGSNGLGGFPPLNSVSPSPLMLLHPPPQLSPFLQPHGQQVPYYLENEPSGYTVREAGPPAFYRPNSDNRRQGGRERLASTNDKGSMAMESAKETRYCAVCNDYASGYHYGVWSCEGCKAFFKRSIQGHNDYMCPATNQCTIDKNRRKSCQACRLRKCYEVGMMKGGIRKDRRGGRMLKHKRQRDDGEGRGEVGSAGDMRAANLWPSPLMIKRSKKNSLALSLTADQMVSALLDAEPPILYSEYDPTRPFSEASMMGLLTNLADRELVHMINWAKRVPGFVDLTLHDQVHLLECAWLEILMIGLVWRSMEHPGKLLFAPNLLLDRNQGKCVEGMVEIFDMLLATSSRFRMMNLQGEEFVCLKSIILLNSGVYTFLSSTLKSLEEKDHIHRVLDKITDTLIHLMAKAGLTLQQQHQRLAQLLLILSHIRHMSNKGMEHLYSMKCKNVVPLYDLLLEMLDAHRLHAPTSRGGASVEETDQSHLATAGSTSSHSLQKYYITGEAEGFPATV
In experiment [16] the target is Androgen receptor (Homo sapiens) (UniProt P10275). Kind of experiment: qHTS assay to identify small molecule agonists of the androgen receptor (AR) signaling pathway (AID 743036; active means well fitted activation curve with a large enough effect in the signal ratio in the repeat runs, with a control signal flat, not every such curve was filed as active; the % refers to the signal ratio). The gist of the method:
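AR-bla HEK293 cells, 2,000/well; 4 h preincubation 37C/5% CO2; compound (DMSO) 16 h at 37C; LiveBLAzer B/G FRET substrate 2 h RT; fluorescence intensity read-out.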

Experiment [17] can be described thus: qHTS assay to identify small molecule antagonists of the estrogen receptor alpha (ER-alpha) signaling pathway using the BG1 cell line (AID 743080; calls by dose curve; further: nearly all actives have a fitted effect of over 25% in size). The method in brief: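 Antagonist mode: compounds in DMSO were pinned onto BG1-Luc-4E2 cells alongside 17beta-estradiol agonist, incubated 21.5 h, and ERE-driven luciferase measured with ONE-Glo. Cytotoxicity was multiplexed using CellTiter-Fluor fluorescence.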

For experiment [18], the target named is Androgen receptor (Homo sapiens) (UniProt P10275). Kind of experiment: qHTS assay to identify small molecule agonists of the androgen receptor (AR) signaling pathway using the MDA cell line (AID 743040; further: nearly all actives have a fitted effect of over 20% in size). The method in brief:
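Stable MMTV-luciferase reporter in MDA-kb2 cells; note the promoter carries GR as well as AR response elements. 16 h compound treatment, 37C, 0% CO2; ONE-Glo luminescence endpoint.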

Androgen receptor (Homo sapiens), sequence (P10275 whole entry, looked up): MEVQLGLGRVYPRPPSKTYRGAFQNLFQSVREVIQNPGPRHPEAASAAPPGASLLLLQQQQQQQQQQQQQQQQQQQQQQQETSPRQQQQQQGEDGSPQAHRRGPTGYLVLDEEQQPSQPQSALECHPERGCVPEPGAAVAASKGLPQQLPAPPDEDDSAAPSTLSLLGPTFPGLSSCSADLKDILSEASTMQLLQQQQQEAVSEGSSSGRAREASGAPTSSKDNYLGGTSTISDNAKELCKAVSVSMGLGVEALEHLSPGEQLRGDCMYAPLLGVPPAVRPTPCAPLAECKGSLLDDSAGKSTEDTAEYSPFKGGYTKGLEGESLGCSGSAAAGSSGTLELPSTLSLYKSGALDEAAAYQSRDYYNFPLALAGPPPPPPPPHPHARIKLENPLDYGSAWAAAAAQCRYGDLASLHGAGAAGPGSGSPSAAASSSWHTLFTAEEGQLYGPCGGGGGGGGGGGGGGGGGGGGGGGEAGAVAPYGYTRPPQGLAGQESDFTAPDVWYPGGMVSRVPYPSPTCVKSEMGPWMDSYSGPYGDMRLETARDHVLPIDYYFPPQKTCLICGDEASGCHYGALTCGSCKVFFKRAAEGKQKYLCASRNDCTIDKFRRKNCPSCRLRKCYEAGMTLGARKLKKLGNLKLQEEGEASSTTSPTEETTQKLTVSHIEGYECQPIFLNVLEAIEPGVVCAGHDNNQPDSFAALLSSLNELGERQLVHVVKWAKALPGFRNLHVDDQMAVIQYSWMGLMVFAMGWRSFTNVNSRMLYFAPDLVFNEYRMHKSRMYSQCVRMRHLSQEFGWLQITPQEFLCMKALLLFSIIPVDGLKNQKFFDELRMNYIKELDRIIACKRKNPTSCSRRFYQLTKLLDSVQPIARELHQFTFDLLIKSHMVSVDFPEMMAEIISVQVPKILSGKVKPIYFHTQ

For `COc1cc2c(cc1OC)-c1cc(=Nc3c(C)cc(C)cc3C)n(C)c(=O)n1CC2`, the Potency was 2.66 µM (active) in [1]; 4.22 µM (active) in experiment [2]; 6.68 µM (active) in [3]; 19 µM (active) in experiment [4]; 29.8 µM (active) in experiment [5]; 21.1 µM (active) in experiment [6]. In addition, the Potency in experiment [7] was 18.8 µM (active); in the experiment with Aromatase (Homo sapiens) it was 26.6 µM (active). Besides, in experiment [8], the Potency result is “inactive”.
Turning to `COC(=O)Nc1nc2ccc(C(=O)c3cccs3)cc2[nH]1`, the Potency in [1] was 0.15 µM (active); in experiment [2], 0.211 µM (active); in [3] it was 0.237 µM (active); in experiment [6] it was 0.266 µM (active); in experiment [7] it was 0.237 µM (active). The Potency entry (in experiment [9]; in experiment [11]; in the experiment with Aromatase (Homo sapiens)) was “inactive” in each case. Further, the compound was classed as inactive in [10].
`c1cc[c]([Bi]([c]2ccccc2)[c]2ccccc2)cc1`: the Potency is 61.1 µM (active) in experiment [1], 61.1 µM (active) in experiment [3], 54.5 µM (active) in experiment [7] and 21.7 µM (active) in [15]. Further, the Potency result (in experiment [12]; in experiment [13]; in experiment [14]; in experiment [8]; in experiment [11]; with Aromatase (Homo sapiens)) was “inactive” throughout. In addition, in [10], the call was inactive.
As to `COc1ccccc1N=Nc1c(S(=O)(=O)O)cc2cc(S(=O)(=O)O)cc(NC(C)=O)c2c1O`, the Potency in experiment [2] was 18.2 µM (active); in experiment [3], 14.4 µM (active); in [6] it was 32.3 µM (active); in experiment [11], 28.8 µM (active). For the same compound, the Potency entry in experiment [12] and in [14] was “inactive” each time. Also, the outcome in experiment [10] was inactive.
For the compound `CCOC(=O)/C=C/C(=O)O`, the Potency result in experiment [1], in experiment [12], in experiment [4], in [16], in experiment [9] and in experiment [5] was “inactive” throughout. Besides, the Potency result in [6], in experiment [13], in experiment [8], in experiment [15], in experiment [17] and in [11] was “inactive” throughout. Also, the Potency entry with Aromatase (Homo sapiens) is “inactive”. Further, in experiment [10], the call was inactive.
`CC(C)=CC=O`: the Potency entry in experiment [2], in experiment [3], in [12], in experiment [4], in [9] and in experiment [5] was “inactive” each time. For the same compound, the Potency entry in experiment [6], in experiment [7], in experiment [13], in experiment [14], in [8] and in [15] was “inactive” each time. For the same compound, the Potency entry (in experiment [17]; in experiment [11]; with Aromatase (Homo sapiens)) was “inactive” throughout. In experiment [10], the compound was called inactive.
Take `CCOC(=O)c1ccccc1C`: in [2], the Potency is 61.1 µM (active). The Potency entry in experiment [12], in [9], in experiment [7], in experiment [13], in experiment [14] and in experiment [8] was “inactive” in each case. Moreover, the Potency result (in experiment [15]; in [17]; in experiment [11]; with Aromatase (Homo sapiens)) was “inactive” in each case. Moreover, the call in experiment [10] was inactive.
Regarding `O=C(c1ccc(O)cc1)c1ccc(Cl)cc1`, the Potency in experiment [2] was 62.4 µM (active); in experiment [3], 55.6 µM (active). Also, the Potency entry (in experiment [12]; in experiment [14]; in experiment [11]; in the experiment with Aromatase (Homo sapiens)) was “inactive” in each case. Also, in experiment [10], the compound was called inactive.
Take `CNC(=S)NC`: the Potency in experiment [1] is 61.1 µM (active); in [2], 43.3 µM (active); in [3], 61.1 µM (active). Besides, the Potency entry in experiment [18], in experiment [6], in experiment [13], in [14], in experiment [8] and in experiment [15] was “inactive” throughout. Further, the Potency entry (in experiment [17]; in [11]; in the experiment with Aromatase (Homo sapiens)) was “inactive” throughout. Also, the call in [10] was inactive.
In the case of `C[C@@H]1C[C@H]2[C@@H]3CCC4=CC(=O)C=C[C@]4(C)[C@@]3(F)[C@@H](O)C[C@]2(C)[C@@]1(O)C(=O)CO`, the Potency was 0.553 µM (active) in experiment [2] and 55.3 µM (active) in experiment [3]. Besides, the Potency entry (in experiment [12]; in experiment [9]; in [14]; in [11]; in the experiment with Aromatase (Homo sapiens)) was “inactive” in each case. The compound was called inactive in experiment [10].
